The results in this text go back to PubChem BioAssay AID687011 (National Center for Advancing Translational Sciences (NCATS), 2013).

Active and inactive are the calls of the source.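 The calls were made as follows: active = significant body weight gain in treated spinal muscular atrophy model mice compared with vehicle-treated controls; inactive = no significant body weight gain.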

A short description of this test: Extended Characterization of SMN2 Inhibitors: Body Weight Studies. The following applies: SMNdelta7 SMA mice, 50 mg/kg ip. The text has this:
Spinal muscular atrophy (SMA) is caused by insufficient levels of the survival motor neuron protein SMN. The SMN locus on chromosome 5q13 contains two inverted copies of SMN called SMN1 and SMN2 which are 99% identical at the amino acid level. SMN1 is a fully functional protein and SMN2 skips exon 7 90% of the time. Skipping of exon 7 produces non-functional protein product. 10% of the SMN2 protein includes exon 7 and is fully functional. In the SMA disease state, mutations in the SMN1 locus are the cause of the disease state. Because only 10% of SMN2 is of the fully functional form, it is not sufficient to overcome the deficiency produced by the loss of the SMN1 product. A therapy that either increase the amount of SMN2 product made or to increase the inclusion of exon 7 has been proposed for the treatment of SMA. We have previously filed a probe report and have now done further SAR and further characterized the resulting compounds in mice studies. Here we tested the new compound to see if there was an improval in body weight when administered to SMNdelta7 SMA mice. NIH Chemical Genomics Center [NCGC] NIH Molecular Libraries Probe Production centers Network [MLPCN] MLPCN Grant: R03 MH084179 Assay Submitter (PI): Elliot Androphy […]
In the case of `O=C(O)C1CCN(c2ncc(-c3ccc4c(c3)OCCCO4)s2)CC1`, the outcome was “active; yes”.
